Results on 107 molecules are retold here after PubChem BioAssay AID2551 (National Center for Advancing Translational Sciences (NCATS), 2010).

In all, about 310,000 compounds went through this assay and about 17,000 (5.5%) were called active. A call without a number means that no potency is given here. Not shown: some 11% with an inconclusive outcome. This excerpt belongs to a sample that is enriched for actives. A number with no mark means an inactive call. The call rests on the fitted dose curve; in most records, active means well fitted inhibition curve with a large enough effect; inconclusive means small, poorly fitted or top-dose-only effect, or effect the other way; inactive means no such curve, though single readings can be large or run the other way.
Potency means the concentration at half of the fitted maximal effect.

Sequence of Nuclear receptor ROR-gamma (Mus musculus) (P51450 whole entry, looked up, the tested form may be a part): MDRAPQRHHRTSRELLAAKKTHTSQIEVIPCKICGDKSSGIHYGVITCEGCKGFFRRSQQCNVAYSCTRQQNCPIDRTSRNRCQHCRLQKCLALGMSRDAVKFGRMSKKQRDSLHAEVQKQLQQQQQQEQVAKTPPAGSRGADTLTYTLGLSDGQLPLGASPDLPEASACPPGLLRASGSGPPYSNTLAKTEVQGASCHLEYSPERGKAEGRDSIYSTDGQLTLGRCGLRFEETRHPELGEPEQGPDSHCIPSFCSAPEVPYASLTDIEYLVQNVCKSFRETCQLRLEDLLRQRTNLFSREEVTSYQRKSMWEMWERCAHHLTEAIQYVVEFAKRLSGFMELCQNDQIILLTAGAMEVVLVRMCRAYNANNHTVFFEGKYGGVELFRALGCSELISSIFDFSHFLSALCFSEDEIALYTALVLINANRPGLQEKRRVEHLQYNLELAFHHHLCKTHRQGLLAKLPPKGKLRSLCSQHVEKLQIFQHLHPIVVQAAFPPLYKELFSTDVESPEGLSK

The target in the assay is Nuclear receptor ROR-gamma (Mus musculus) (UniProt P51450). Description: qHTS for inhibitors of ROR gamma transcriptional activity. Further: nearly all actives have a fitted effect of over 60% in size. To be noted: Drosophila S2 Gal4-RORgamma UAS-luciferase reporter, 20 h; series mostly up to 53.6 µM. In short, it runs like this:
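Drosophila Schneider cells stably carrying a metallothionein-driven Gal4 DBD–ROR gamma fusion and a UAS-Photinus luciferase reporter were exposed to compound for 1 hr, then induced with copper sulfate (700 uM final) for 20 hr at ambient temperature before luminescence reading.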
As for `COC(=O)CSc1nnc(NC(=O)CCc2ccccc2)s1`, the Potency result was “inactive”. In the case of `CC(C)(COC(=O)Nc1ccccc1)COC(=O)Nc1ccccc1`, the Potency entry is “inactive”.

On to `CCOC(=O)C1CN(S(=O)(=O)c2ccc(OC)cc2)c2cc(Cl)ccc2O1` (configuration not stated), for which the Potency entry was “inactive”.

Take `O=[N+]([O-])c1ccc(N2CCN(c3ccc(F)cc3)CC2)cn1`: the Potency entry is “inactive”. Regarding `CCCOc1cccc(C(=O)Nc2ccccc2C(=O)N2CCN(C)CC2)c1`, the Potency entry was “inactive”. With `COc1ccc(-c2cc(=O)oc3cc(OCC(=O)N(C)C4CCS(=O)(=O)C4)ccc23)cc1` (configuration not stated), the Potency result is “inactive”.

Regarding `CCOC(=O)c1c(NC(=O)CSc2nnc(C)c(=O)[nH]2)sc2c1CCC2`, the Potency entry was “inactive”.

As for `Cc1ccnc(NS(=O)(=O)c2ccc(NC(=O)c3ccc(S(=O)(=O)N4CCOCC4)cc3)cc2)n1`, the Potency entry is “inactive”. In the case of `COc1ccc(COC(=O)N/N=C(\C)CC(=O)Nc2ccc(Cl)cc2)cc1`, the activity change, negative = inhibition was 5.64% [at 10 µM].

As for `O=C(Nc1sc2c(c1C(=O)O)CCC2)c1ccccc1F`, the Potency result was “inactive”. Consider `Cc1ccc(C(=O)NC2CCN(C(=O)Nc3ccccc3Cl)CC2)cc1`, for which the Potency entry is “inactive”. Consider `COc1ccc(NS(=O)(=O)c2ccc(NC(C)=O)cc2)cc1OC`, for which the activity change, negative = inhibition was 35.4% [at 0.365 µM]. `C/C(=N\NC(=O)Cc1ccc(Cl)cc1)c1ccccn1`: the Potency was 0.398 µM (active). The same measure, in the same setting: in the case of `COC(=O)c1ccc(N2CCOCC2)c(NC(=O)c2ccc3c(c2)OCCO3)c1` it was “inactive”; in that of `COc1ccc(CC(=O)Nc2ccccc2NC(=O)c2ccco2)cc1OC`, “inactive”; in that of `COc1ccc2nc(NC(=O)[C@@H]3CCCN3C(=O)c3cccs3)sc2c1`, “inactive”. For the molecule `COc1ccc(C2CC(c3cccs3)=NN2C(=O)CCC(=O)O)cc1OC` (configuration not stated), the Potency entry was “inactive”. In the case of `O=C(CN1C(=O)COc2ccc(Cl)cc21)N1CCOCC1`, the Potency result is “inactive”. `Clc1ccc2nc(CSc3ccccc3)cn2c1`: the Potency was 14.1 µM (active). For `N[C@@H](Cc1ccccc1)C(=O)N1CCC(C(=O)NCC(=O)Nc2ccc(F)cc2)CC1`, the Potency result was “inactive”. For the molecule `CCCCNC(=O)N(O)C1N(/N=C/c2ccc(N(C)C)cc2)C(=S)SC1(C)C` (configuration not stated), the Potency entry is “inactive”. On to `Cn1nccc1C(=O)N1CCCC(C(=O)c2ccc(Oc3ccccc3)cc2)C1` (configuration not stated), for which the Potency result was “inactive”. On to `S=C(Nc1cccc(Cl)c1)Nc1ccc2cn[nH]c2c1`, for which the Potency result was “inactive”. As for `Nc1ccc(C(=O)Nc2ccccc2N)cc1`, the Potency result is “inactive”. `COc1ccc(S(=O)(=O)N2CCC(C(=O)NCc3ccco3)CC2)cc1C`: the Potency entry was “inactive”. `Cc1cccc2sc(N(CCCN(C)C)C(=O)CCS(=O)(=O)c3ccccc3)nc12`: the Potency was 10 µM (active). Regarding `COc1ccc2c(c1)N(C)/C(=C1/SC(=S)N(NC(C)=O)C1=O)S2`, the Potency result is “inactive”.

For `CC(OC(=O)c1ccc2noc(-c3ccccc3)c2c1)C(N)=O` (configuration not stated), the Potency result is “inactive”.

For the molecule `COC(=O)N/N=C/c1ccc(/C=N/NC(=O)OC)cc1`, the Potency result is “inactive”.

Regarding `O=S(=O)(NC1CC2CCC1C2)c1ccc(Cl)cc1` (configuration not stated), the activity change, negative = inhibition was 44% [at 1.91 µM]. For the molecule `COc1ccc(-c2cc(=O)oc3cc(OC(C)C(=O)NCC4CCC(C(=O)O)CC4)ccc23)cc1` (configuration not stated), the Potency result is “inactive”. Take `O=C(NCc1ccco1)C(c1ccncc1)N(C(=O)Cn1nnc2ccccc21)c1ccccc1` (configuration not stated): the Potency result was “inactive”. `Cc1ccc(C2SCC(=O)N2c2ccccc2)cc1` (configuration not stated): the Potency entry is “inactive”. `CCNC(=O)N1CCCC(C(=O)c2ccc(-c3ccccc3)cc2)C1` (configuration not stated): the Potency entry was “inactive”.

Regarding `Cn1c(CC(=O)Nc2ccccc2)nnc1SCC(=O)c1ccccc1`, the Potency was 3.55 µM (active). On the same count and under the same terms, in the case of `Cc1ccc(-c2n[nH]c(=S)n2/N=C/c2cc3c(cc2[N+](=O)[O-])OCO3)cc1` it was “inactive”; in that of `O=C(NCCOc1ccccc1)c1ccccc1`, “inactive”; in that of `C=CCOC(=O)C1=C(C)OC(N)=C(C#N)C1c1ccc(F)cc1` (configuration not stated), “inactive”. Same read-out and setting: with `CCC(C)Sc1nc2c(cnn2-c2ccc(F)cc2)c(=O)[nH]1` (configuration not stated) the entry was “inactive”; with `O=c1c2ccccc2nc2n1C1(CCCCC1)Cc1ccccc1-2`, “inactive”; with `Cc1ccc(N=C2NC(=O)/C(=C/C=C/c3ccco3)S2)cc1C`, “inactive”. Regarding `Cc1nc(COc2cc3oc(=O)cc(C)c3cc2Cl)cs1`, the Potency result was “inactive”. Consider `COc1ccc(NC(=O)c2cccc3c2C(=O)N(CC2CCCO2)C3)cc1OC` (configuration not stated), for which the Potency result was “inactive”. Regarding `C/C(=N/NC(=S)Nc1ccccc1)c1ccc2c(c1)OCO2`, the Potency was 1.26 µM (active). Turning to `C[C@@H]1CC[C@@]2(OC1)O[C@H]1C[C@H]3[C@@H]4CC=C5C[C@@H](O)[C@H](O)C[C@]5(C)C4CC[C@]3(C)[C@H]1[C@@H]2C` (some centres not stated), the Potency entry is “inactive”.

For the molecule `CCc1ccccc1N1CN(Cc2ccco2)CNC1=S`, the Potency was 4.47 µM (active). Same read-out and setting: with `COc1ccc(-c2n[nH]c(C)c2-c2ccccc2OC)c(O)c1` the figure was 8.91 µM (active); with `CCc1ccc(NC(=O)Cn2nnc(C(=O)NCc3ccc4c(c3)OCO4)c2N)cc1`, “inactive”; with `COc1ccc(C(=O)NCC(=O)N/N=C/c2cccnc2)cc1`, “inactive”. On to `CCOc1cccc(/C=N/NC(=S)NCCN2CCOCC2)c1O`, for which the Potency was 1.41 µM (active). As to `O=C(/C=C\NCC(=O)c1ccccc1)c1ccccc1`, the Potency entry was “inactive”.

Regarding `Cc1onc(C(=O)NN)c1C(=O)N1CCN(C(c2ccccc2)c2ccccc2)CC1`, the Potency entry was “inactive”. On the same count and under the same terms, with `O=[N+]([O-])c1cccc(/C([O-])=C(/C(=S)Nc2ccccc2F)[n+]2ccccc2)c1` the figure was 12.6 µM (active). In the case of `N#CC1=C(N)Oc2[nH]c(=S)[nH]c(=O)c2C12C(=O)Nc1ccccc12` (configuration not stated), the Potency entry is “inactive”. Still for that read-out and setting: with `Cc1ccc(-c2cc(C(=O)NN)n[nH]2)o1` the entry was “inactive”; with `Cc1ccc(NC(=O)CSc2cccc3cccnc23)c(C)c1`, 10 µM (active); with `Cc1ccn(CCC(=O)N2c3ccccc3CC2C)n1` (configuration not stated), “inactive”.

Turning to `CN(CCOc1ccc(CC2SC(=O)NC2=O)cc1)c1ccccn1` (configuration not stated), the Potency result is “inactive”. As for `Cc1ccc2c(c1)N(CC(=O)N1CCC(C)CC1)C(=O)c1cccnc1O2`, the Potency result was “inactive”. `O=C(NCCCn1ccnc1)/C(=C\c1ccccc1F)NC(=O)c1ccccc1`: the Potency result was “inactive”.

Turning to `O=C(O)C1CCCN1S(=O)(=O)c1ccc(Br)cc1` (configuration not stated), the Potency entry was “inactive”. Regarding `O=C(Cc1c[nH]c2ccccc12)N/N=C/c1cccc(F)c1`, the Potency result was “inactive”. As for `O=C(C1CCCN(S(=O)(=O)c2ccc([N+](=O)[O-])cc2)C1)N1CCCCC1` (configuration not stated), the Potency result is “inactive”. Same read-out and setting: with `CC(=O)NCCC(=O)Nc1nc(-c2ccc3c(c2)OCCO3)cs1` the entry was “inactive”.

For the molecule `Cc1cc(-n2nc(C)cc2C)n2nc(C)c(-c3ccccc3)c2n1`, the Potency entry is “inactive”. Same read-out and setting: in the case of `O=C(CCCCCNC(=O)c1ccccc1)N/N=C/c1ccccc1` it was “inactive”; in that of `CCn1c(C(C)NC(=O)c2ccc(C)cc2)n[nH]c1=S` (configuration not stated), “inactive”. As to `CC(C)c1cc(C(=O)N/N=C/C(Br)=C/c2ccccc2)n[nH]1`, the Potency entry was “inactive”. As to `Cc1ccc(C(C[N+](=O)[O-])c2c(C)cc3ccccn23)cc1` (configuration not stated), the Potency is 22.4 µM (active). For the molecule `COc1cc(N=Cc2c(O)[nH]c3ccccc23)cc(OC)c1OC`, the Potency entry was “inactive”. Still for that read-out and setting: with `O=C1/C(=C/c2ccc3c(c2)OCO3)CCC/C1=C\c1ccc2c(c1)OCO2` the figure was 11.2 µM (active); with `C=CCN1CCN(C(=O)CCCc2ccccc2)CC1`, 5.62 µM (active); with `COc1ccc(C(=O)Nc2cc(C)c(NC(=O)c3ccccc3OC)cn2)cc1`, “inactive”. For the molecule `CC(Oc1ccc(Cl)cc1Cl)C(=O)/C=C/N(C)C` (configuration not stated), the Potency result was “inactive”. For the molecule `CCCCCCn1cc(C(=O)O)c(=O)c2cc(F)c(N3CCCCC3)cc21`, the Potency result was “inactive”. Regarding `CC(=O)c1cccc(NC(=S)N2CCCC2)c1`, the Potency result is “inactive”. The same measure, in the same setting: in the case of `Cc1ccc(CN2CCN(c3ncccn3)CC2)c(C)c1` it was “inactive”; in that of `COc1ccc(CNC(=O)[C@H](Cc2c[nH]c3ccccc23)NC(C)=O)cc1OC`, “inactive”.

Turning to `O=C(NCc1cc(F)cc(C(F)(F)F)c1)C1CCC(=O)N(C2CCCC2)C1` (configuration not stated), the Potency entry was “inactive”. Regarding `NC(=O)CSc1c[nH]c2ccccc12`, the Potency entry is “inactive”. Still for that read-out and setting: with `CSc1ccccc1NC(=O)c1cc(Cl)sc1Cl` the entry was “inactive”; with `COc1cc2c(cc1/C=C1/NC(=O)N(c3ccccc3)C1=O)OCO2`, “inactive”; with `Cc1ccc(Cn2cc(C(=O)NN)c(=O)c3ccc(F)cc32)cc1`, “inactive”. As for `CCOCCCN(C)C1CCN(C(=O)c2oc3ccccc3c2NC(=O)COc2cccc(C)c2)CC1`, the Potency entry was “inactive”. Consider `CCc1ccc(OCC(=O)N(Cc2ccccc2)C2CCS(=O)(=O)C2)cc1` (configuration not stated), for which the Potency result is “inactive”. Same read-out and setting: with `O=C(Nc1cccc(-c2cccc(Cl)c2)c1)C1CCN(C2CCC2)CC1` the entry was “inactive”.

Consider `CC(C)C(=O)NC(=S)Nc1ccccc1F`, for which the Potency was 7.08 µM (active). With `COc1ccc2oc(=O)cc(-c3cc4ccccc4o3)c2c1`, the Potency result was “inactive”.

`Cc1cc(NC(=O)c2ccco2)c(=O)n(Cc2c(F)cccc2Cl)c1`: the Potency entry was “inactive”. On the same count and under the same terms, with `COc1ccccc1C(=O)N(Cc1ccc(C)o1)C1CCS(=O)(=O)C1` (configuration not stated) the entry was “inactive”. On the same count and under the same terms, with `CCOC(=O)c1c(-c2cccc(C)c2)csc1NC(=O)c1c(-c2ccccc2)noc1C` the entry was “inactive”; with `O=C(CCCO)N/N=C/c1cc(Br)ccc1O`, 3.98 µM (active). Still for that read-out and setting: with `CCC(NC(=O)c1cc(COc2ccc(F)c(F)c2)on1)c1ccncc1` (configuration not stated) the entry was “inactive”; with `NNC(=O)c1nnn(-c2nonc2N)c1CN1CCCC1`, “inactive”. In the case of `CCn1ccnc1CNC(=O)CC1C(=O)NCCN1Cc1ccc(F)cc1Cl` (configuration not stated), the Potency result is “inactive”. With `Cc1nn(C)cc1C(=O)Nc1ccccc1Br`, the Potency entry is “inactive”. On the same count and under the same terms, in the case of `CN1CCN(C(=O)c2cnn(-c3ccccc3)c2NC(=O)c2ccc([N+](=O)[O-])cc2)CC1` it was “inactive”; in that of `COC(=O)c1ccc(NC(=O)CSc2nnc(C3CC3)n2C)cc1`, “inactive”.

`C/C(=N\Nc1nc(Nc2ccccc2)nc(N2CCOCC2)n1)c1cccs1`: the Potency was 14.1 µM (active). Same read-out and setting: in the case of `COc1ccc(NC(=S)SC)cc1OC` it was 20 µM (active); in that of `COc1ccc(Cl)cc1C(=O)NNC(=O)c1nc2nc(C)cc(C)n2n1`, “inactive”; in that of `COc1cc(NC(=O)c2ccccc2)c(OC)cc1NC(=O)Cc1ccccc1`, “inactive”. In the case of `Cc1nc2nc(C)c(NS(=O)(=O)c3ccc(C(C)(C)C)cc3)c(=O)n2[nH]1`, the Potency result is “inactive”. In the case of `O=C(Cc1ccccc1)N1N=C(c2ccncc2)CC1(O)C(F)(F)F` (configuration not stated), the Potency was 7.08 µM (active).

As to `Cc1nn(C)cc1C(=O)NNC(=S)Nc1ccc(Cl)cc1`, the Potency was 11.2 µM (active). Regarding `COc1ccccc1NC(=O)c1ccc(N2CC3CC(C2)c2cccc(=O)n2C3)c(NC(=O)c2cccnc2)c1` (configuration not stated), the Potency entry was “inactive”. As for `COc1ccc(C)cc1Nc1n[n+](-c2ccccc2)c(-c2cccc(Cl)c2Cl)s1`, the Potency was 6.31 µM (active).
